# Hit rate of the full screen: of about 2,300 compounds, about 330 (14%) showed activity. The list is a sample of the results. A number with no mark means an inactive call.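 The calls were made as follows: active = median modified Z-score above 1.96; inactive = 1.96 or below.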
# Test system: HepG2 Srxn1-GFP reporter cells (+30 nM CDDO-Me)
# Assay: Srxn1-GFP intensity median modified Z-score relative to plate median; higher = stronger NRF2 / oxidative stress reporter activation, active = hit call of the paper
# Details: 10 µM; exposure time: 24h
# How it was run: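 Compound at 10 μM was applied with an NRF2 activator at 30 nM to HepG2 Srxn1-GFP BAC reporter cells for 24 h, in DMSO at no more than 0.1%, using three replicate 96-well plates seeded at 20,000 cells per well. Fixed, Hoechst-stained cells were imaged confocally and cytoplasmic GFP was scored for each cell, with images under 100 cells left out. The figure reported is the replicate median of the per-plate modified Z-score of GFP intensity. Scaling relied on 1.4826 × median absolute deviation.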
row,Structure (SMILES),Srxn1-GFP intensity median modified Z-score
1,CCOC(=O)C1=C(C)N=C(C)C(C(=O)OC)C1c1cccc([N+](=O)[O-])c1 (stereo unspecified) [euspeclibcmpd494],0.225
2,COc1ccc2c(c1)OC/C(=C\c1ccc(OC)c(O)c1)C2=O [euspeclibcmpd1638],19.3 (active)
3,O=C(O)c1cc(N=Nc2ccc(O)c(C(=O)O)c2)ccc1O [euspeclibcmpd2114],-0.278
4,COc1ccc(-c2coc3cc(OC)ccc3c2=O)cc1 [euspeclibcmpd2413],-0.165
5,COC(=O)N=c1[nH]c2ccc([S+]([O-])c3ccccc3)cc2[nH]1 (stereo unspecified) [euspeclibcmpd738],-0.824
6,COc1ccc(-c2oc3cc(OC)c(OC)c(OC)c3c(=O)c2OC)cc1OC [euspeclibcmpd1579],0.934
7,C[C@]12CCC(=O)CC1=CCC1C2C(=O)C[C@@]2(C)C1CC[C@]2(O)C(=O)CO (stereo partly specified) [euspeclibcmpd1248],-0.459
8,O=[N+]([O-])c1cccc2c[nH]nc12 [euspeclibcmpd1788],-0.00617
9,CC(=O)Nc1ccc(S(=O)(=O)Nc2ccc(C)cc2)cc1,0.323
10,CN1CC(=O)N2C(Cc3c([nH]c4ccccc34)[C@H]2c2ccc3c(c2)OCO3)C1=O (stereo partly drawn) [euspeclibcmpd833],-0.451
11,COc1c(O)cccc1O [euspeclibcmpd1665],3.35 (active)
12,CCC(C)C(=O)O[C@H]1C[C@@H](C)C=C2C=C[C@H](C)[C@H](CC[C@@H]3C[C@@H](O)CC(=O)O3)[C@H]21 (stereo partly specified) [euspeclibcmpd875],-0.147
13,CNC(=O)CN1CCC(NC(=O)NCc2ccc(C)n2C)CC1,0.3
14,CC(CS)C(=O)N1CCCC1C(=O)O (stereo unspecified) [euspeclibcmpd337],-0.273
15,NC(CSCSCC(N)C(=O)O)C(=O)O (stereo unspecified) [euspeclibcmpd1615],-0.0888
16,CC1(C)CC[C@]2(C(=O)O)CC[C@]3(C)C(=CCC4[C@@]5(C)CC[C@@H](O)C(C)(C)C5CC[C@]43C)C2C1 (stereo partly specified) [euspeclibcmpd1603],4.09 (active)
17,C[C@](N)(Cc1ccc(O)c(O)c1)C(=O)O [euspeclibcmpd194],-0.447
18,C=C[C@@](C)(O)CCC1C(=C)C[C@H](O)C2C(C)(C)CCCC12C (stereo partly specified) [euspeclibcmpd2065],0.497
19,CCCCCC1C(=O)CCC1CC(=O)OC (stereo not drawn) [euspeclibcmpd1637],-0.322
20,CC1(C)SC2C(NC(=O)C(N)c3ccccc3)C(=O)N2C1C(=O)O (stereo unspecified) [euspeclibcmpd2081],-0.172
21,O=c1[nH]cnc2c1ncn2C1O[C@H](CO)[C@@H](O)[C@H]1O (stereo partly specified) [euspeclibcmpd1256],-0.544

row,Structure (SMILES),Srxn1-GFP intensity median modified Z-score
1,CO[C@H]1/C=C/O[C@@]2(C)Oc3c(C)c(O)c4c(O)c(c5c(nc6cc(C)ccn65)c4c3C2=O)NC(=O)/C(C)=C\C=C\C(C)[C@H](O)[C@@H](C)C(O)[C@@H](C)[C@H](OC(C)=O)[C@@H]1C (stereo partly drawn) [euspeclibcmpd745],-0.528
2,CC(=O)OCC(=O)[C@@]1(O)CCC2C3CC=C4CC(=O)C=C[C@]4(C)[C@@]3(Cl)[C@@H](Cl)C[C@@]21C (stereo partly drawn) [euspeclibcmpd1222],-0.43
3,O=c1c2c3c(sc2nc(SCc2ccc(Cl)c(Cl)c2)n1-c1ccccc1)CCCC3,1.55
4,c1ccc(C2CN3CCSC3=N2)cc1 (stereo unspecified) [euspeclibcmpd2122],1.03
5,CC(=O)C1CCC2C3CC(C)=C4CC(=O)CC[C@]4(C)C3[C@@H](O)C[C@]12C (stereo partly specified) [euspeclibcmpd179],-0.562
6,CC(=O)/N=c1\sc(S(N)(=O)=O)nn1C [euspeclibcmpd555],0.456
7,C=C[C@](C)(O)CCC=C(C)C [euspeclibcmpd1465],-0.00229
8,Cc1c(NS(=O)(=O)C(C)C)c(=O)n(-c2ccccc2)n1C,1.19
9,CCCOc1ccc(C(=O)OCCN(CC)CC)cc1N [euspeclibcmpd842],-0.601
10,CN(C)CC(=O)OCC(=O)C(O)C(O)C(O)C(O)O (stereo unspecified) [euspeclibcmpd2264],-0.422
11,CN1CCN2c3ccccc3Cc3ccccc3C2C1 (stereo unspecified) [euspeclibcmpd961],0.112
12,CCn1c2cc(=N)ccc-2c2ccc(N)cc2c1-c1ccccc1 [euspeclibcmpd1148],4.33 (active)
13,CN(C)C(N)=NC(=N)N [euspeclibcmpd874],-0.199
14,O=c1c(CC[S+]([O-])c2ccccc2)c(O)n(-c2ccccc2)n1-c1ccccc1 (stereo unspecified) [euspeclibcmpd282],-0.197
15,CCC[C@@H]1C[C@@H](C(=O)N[C@@H]([C@H]2O[C@H](SC)[C@H](O)[C@@H](O)[C@H]2O)[C@@H](C)O)N(C)C1,1.1
16,COC(=O)C1=C2C(=O)CC(C)C2C(O[C@@H]2O[C@H](CO)[C@@H](O)[C@H](O)[C@H]2O)OC1 (stereo partly specified) [euspeclibcmpd2225],-0.236
17,CC(=O)OC1=C2C(C)C(O)CC(O)(C(OC(=O)c3ccccc3)C3C4(OC(C)=O)COC4CC(O)C3(C)C1=O)C2(C)C (stereo unspecified) [euspeclibcmpd1937],0.285
18,CC1(C)C2CC[C@]3(C)C(C(=O)C=C4C5C[C@@](C)(C(=O)O)CC[C@]5(C)CC[C@]43C)[C@@]2(C)CC[C@@H]1OC(=O)CCC(=O)O (stereo partly specified) [euspeclibcmpd2080],-0.0685
19,CC(=O)OC=C1CSC2C(NC(=O)Cc3cccs3)C(=O)N2C1C(=O)O (stereo unspecified) [euspeclibcmpd2267],0.967
20,NCCCCS(=O)(=O)O,10.1 (active)

# From the supplement of paper PMC10498489
